Compound activity as filed in PubChem BioAssay.
Hits are enriched below; roughly 22% of the tested compounds scored in any of these assays.
CYP2C9 act – activators of human CYP2C9; 96,000 tested, 1.4% active; recombinant CYP2C9, luciferin-H conversion, luminescence; active compounds read high; factor 1 = untreated enzyme, 0 = blocked; P11712; activation factor at 5 µM;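 active = activation factor of 2 or more for CYP2C9 at a 5 µM dose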;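 note: 0 = sulfaphenazole-blocked wells and 1 = vehicle-only wells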
CYP2C19 inh – human CYP2C19 inhibition; P33261; CYP2C19 Supersomes, luciferin-H EGE luminescence, 30 min; inhibition, % at 5 µM; 96,000 tested, 21% active;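 active = CYP2C19 inhibition above a set limit at 5 µM in the primary screen, cut at about 50% in these data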;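 note: plate controls were negative control wells for no effect and 2.5 mM tranylcypromine positive control for full effect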
Target sequence (P33261 whole entry, looked up): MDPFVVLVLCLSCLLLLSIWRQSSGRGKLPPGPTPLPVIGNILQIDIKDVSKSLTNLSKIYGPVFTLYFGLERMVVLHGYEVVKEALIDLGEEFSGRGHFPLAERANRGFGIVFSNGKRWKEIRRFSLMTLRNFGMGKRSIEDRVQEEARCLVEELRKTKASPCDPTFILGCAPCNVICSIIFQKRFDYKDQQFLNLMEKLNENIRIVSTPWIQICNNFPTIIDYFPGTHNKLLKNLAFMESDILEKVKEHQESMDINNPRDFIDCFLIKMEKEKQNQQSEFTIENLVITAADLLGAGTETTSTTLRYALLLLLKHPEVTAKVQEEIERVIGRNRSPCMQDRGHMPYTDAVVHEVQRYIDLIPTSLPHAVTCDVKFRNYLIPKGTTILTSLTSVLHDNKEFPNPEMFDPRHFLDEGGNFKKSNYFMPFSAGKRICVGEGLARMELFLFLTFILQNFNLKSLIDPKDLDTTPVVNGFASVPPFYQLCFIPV
CYP2C9 inh – human CYP2C9 inhibition; CYP2C9 Supersomes, luciferin-H conversion, luminescence; inhibition, % at 5 µM; 96,000 tested, 20% active;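 active = blocking of liver enzyme CYP2C9 beyond about 50% at 5 µM, limit read from the data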
CYP2C19 activ – increases human CYP2C19 enzyme activity | P33261 | recombinant CYP2C19, luciferin-H EGE luminescence; active compounds read high; 0 = fully inhibited enzyme, 1 = untreated enzyme | activation factor at 5 µM | 96,000 tested, under 10 active | AID 1025;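 active = activation factor of at least 2 at 5 µM in the primary screen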;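 note: 0 = wells with 2.5 mM tranylcypromine and 1 = vehicle-only wells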
Measles CPE – protection of cells from measles virus; Measles virus-infected cells, CPE protection, absorbance; protection (pct of control), % at 4 µM; 140,000 tested, 1.5% active; in the data active = protection mostly above about 24%, no sharp cut-off; inactive = mostly below about 26%
Starred values were filed as active, the others as inactive.

Screening CC(=O)c1ccc(N2C(=O)C3C(C2=O)C(C(=O)c2ccc(Cl)cc2)N2CCCC32)cc1 (stereo unspecified) returned CYP2C9 act 0.9, CYP2C19 inh 22, CYP2C9 inh 14, CYP2C19 activ 0.8 and Measles CPE 13.
`N#CC1=C2SCN(Cc3ccccc3)CN2C(=O)CC1c1ccccc1F` (stereo unspecified) gave CYP2C9 act 0.4, CYP2C19 inh 42, CYP2C9 inh 65*, CYP2C19 activ 0.6 and Measles CPE 30.
Screening Cc1cc2ncn(C(=O)N3CCCCCC3)c2cc1C returned Measles CPE 4.
`CC(C)(C)NC(=O)CSc1nc2ccc(NC(=O)CSc3nnnn3Cc3ccccc3)cc2s1` gave CYP2C9 act 0.5, CYP2C19 inh 52*, CYP2C9 inh 49, CYP2C19 activ 0.5 and Measles CPE 44*.
COc1ccc(-c2noc(CCCOc3ccccc3)n2)cc1OC was read as CYP2C9 act 0.2, CYP2C19 inh 90*, CYP2C9 inh 79*, CYP2C19 activ 0.1 and Measles CPE 7.
`O=C(CSc1nnnn1Cc1ccccc1)NCCc1ccccc1` gave CYP2C9 act 0.7, CYP2C19 inh 20, CYP2C9 inh 33, CYP2C19 activ 0.8 and Measles CPE 19.
For CCOC(=O)c1c(NC(=O)c2cccs2)sc(C(=O)N(C)C)c1C the results were CYP2C9 act 0.2, CYP2C19 inh 58*, CYP2C9 inh 77*, CYP2C19 activ 0.4 and Measles CPE 3.
Screening CCn1ncc(/C=N\NC(=O)c2ccc3c(c2)c(C)c(C)n3Cc2ccccc2)c1C returned CYP2C9 act 0.1, CYP2C19 inh 73*, CYP2C9 inh 93*, CYP2C19 activ 0.3 and Measles CPE 21.
For O=C1CN(C(=O)CSc2nnnn2-c2ccc(Cl)cc2)c2ccccc2N1 the results were CYP2C9 act 1, CYP2C19 inh 13, CYP2C9 inh -5, CYP2C19 activ 0.9 and Measles CPE 4.
CCCc1cc(C(=O)Nc2ccc(F)cc2F)no1 was read as CYP2C9 act 1.1, CYP2C19 inh -11, CYP2C9 inh -7, CYP2C19 activ 1.1 and Measles CPE 5.
`COCc1[nH]nc2c1C(c1ccsc1)C(C#N)=C(N)O2` (stereo unspecified) gave CYP2C9 act 1.1, CYP2C19 inh 4, CYP2C9 inh -8, CYP2C19 activ 1 and Measles CPE 20.
Screening O=C(COC(=O)Cc1cn2ccsc2n1)NCc1ccc2c(c1)OCO2 returned CYP2C9 act 0.8, CYP2C19 inh 5, CYP2C9 inh 25, CYP2C19 activ 0.9 and Measles CPE 18.
Screening CCOC(=O)c1c(C)n(-c2ccc(C)cc2)c2c(C(C(C)=O)C(=O)O)c(Br)c(O)c(O)c12 (stereo unspecified) returned CYP2C9 act 1, CYP2C19 inh -4, CYP2C9 inh -2, CYP2C19 activ 1 and Measles CPE 17.
CCOc1ccc(C2C=C(c3ccc(F)cc3)Nc3ncnn32)cc1 (stereo unspecified) was read as CYP2C9 act 0.4, CYP2C19 inh 44, CYP2C9 inh 59*, CYP2C19 activ 0.6 and Measles CPE 4.
Screening O=C(CSC1=NCCS1)Nc1ccccc1F returned CYP2C9 act 0.5, CYP2C19 inh 79*, CYP2C9 inh 48, CYP2C19 activ 0.2 and Measles CPE 18.
Screening O=C(COc1cccnc1[N+](=O)[O-])NC1CCS(=O)(=O)C1 (stereo unspecified) returned Measles CPE 6.
O=S(=O)(c1ccc2ccccc2c1)N1CCC(c2nc(-c3ccncc3)no2)CC1 was read as Measles CPE 21.
CCCc1[nH]nc2c1C(c1ccc(OC)cc1OC)C(C#N)=C(N)O2 (stereo unspecified) was read as CYP2C9 act 0.8, CYP2C19 inh 26, CYP2C9 inh 18, CYP2C19 activ 0.7 and Measles CPE 16.
For Cn1c(=O)[nH]c(=O)c2c1nc(N1CCN(c3ccccc3)CC1)n2CCSc1ncccn1 the results were CYP2C9 act 0.8, CYP2C19 inh 38, CYP2C9 inh 18, CYP2C19 activ 0.6 and Measles CPE 11.
Screening O=C(c1cccc(Cl)c1)N1CCN(Cc2ccncc2)CC1 returned Measles CPE 5.
Cc1cccc(/C(N)=N/OC(=O)COc2ccc(Cl)c(C)c2)c1 was read as Measles CPE 23*.
`COc1ccc(N2CC(O)=C(c3nc4ccccc4s3)C2=N)c(OC)c1` gave CYP2C9 act 1, CYP2C19 inh 55*, CYP2C9 inh 4, CYP2C19 activ 0.4 and Measles CPE 4.
For CC(C)(C)c1ccc(O)c(/C=N\O)c1 the results were CYP2C9 act 0.6, CYP2C19 inh 30, CYP2C9 inh 44, CYP2C19 activ 0.7 and Measles CPE 10.
Cc1nn(Cc2ccccc2Cl)c(C)c1NC(=O)CCCn1nc(C)c([N+](=O)[O-])c1C was read as CYP2C9 act 0.9, CYP2C19 inh 46, CYP2C9 inh 9, CYP2C19 activ 0.5 and Measles CPE 2.
Screening O=C(CSc1ncn[nH]1)Nc1ccccc1Sc1ccc(Cl)cc1 returned CYP2C9 act 0.1, CYP2C19 inh 98*, CYP2C9 inh 93*, CYP2C19 activ 0 and Measles CPE 9.
S=C(c1cn(CCOc2cccc3ccccc23)c2ccccc12)N1CCCC1 was read as Measles CPE 28.
Cc1cccc(-n2c(CCCN3C(=O)c4ccccc4C3=O)nc3ccccc3c2=O)n1 was read as CYP2C9 act 0.6, CYP2C19 inh 52*, CYP2C9 inh 39, CYP2C19 activ 0.5 and Measles CPE 6.
`COc1ccc(-c2nc3ccccc3n2Cc2ccc(C)cc2)cc1` gave CYP2C9 act 0.8, CYP2C19 inh -2, CYP2C9 inh 23, CYP2C19 activ 1 and Measles CPE 16.
`O=[N+]([O-])c1ccc(/C=N/Nc2ccc3ccccc3c2)o1` gave Measles CPE 5.
Screening Cc1nc2cccc(C(=O)NCc3ccccc3)c2o1 returned CYP2C9 act 0.4, CYP2C19 inh 3, CYP2C9 inh 62*, CYP2C19 activ 1 and Measles CPE 4.
For COC(=O)c1ccc(NN=Nc2ccc(C)cc2)cc1 the results were Measles CPE 5.
For C(=N\N1CCN(C2c3ccccc3-c3ccccc32)CC1)/c1cccnc1 the results were CYP2C9 act 0.1, CYP2C19 inh 84*, CYP2C9 inh 91*, CYP2C19 activ 0.2 and Measles CPE 9.
`NC(=O)CSc1nnc2n(-c3ccccc3)c(=O)c3c4c(sc3n12)CCCCC4` gave CYP2C9 act 0.8, CYP2C19 inh 35, CYP2C9 inh 21, CYP2C19 activ 0.6 and Measles CPE 13.
CC(O)c1nc2ccccc2n1CCOc1ccccc1 (stereo unspecified) was read as Measles CPE 38*.
Screening CCn1cc(C(=O)NC2CCC(C)CC2)c(=O)c2cc(S(=O)(=O)N3CCCCC3)ccc21 (stereo unspecified) returned CYP2C9 act 0.6, CYP2C19 inh 6, CYP2C9 inh 39, CYP2C19 activ 0.9 and Measles CPE 91*.
